M1 agonist: M1 muscarinic receptor agonists, primary screen, CHO-M1 cells, Fluo-4 calcium, agonist mode. Muscarinic acetylcholine receptor M1. Fluo-4 calcium fluorescence; active compounds read high. B-score at 10 µM. 3% of 64,000 active. AID 626, 2007;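 active = fluorescence rise, raw or as B-score row- and column-corrected plate score, outside the 99.7% band of its plate's samples, either direction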
Htt clearance: clearance of mutant huntingtin inclusions, primary screen, imaging, HeLa Exon1htt(103Q)mCFP, confocal imaging | aggregate imaging; zero = plate's median compound well | inhibition, % at 1.5 µM | 0.42% of 47,000 active | AID 853, 2007;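 active = inhibition of aggregate fluorescence above about 70%, also judged a hit by eye on the cell image, limit read from the data, passing the limit was not always enough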;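 note: cells exposed to compound for three days before fixation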
M1 antag: antagonists of rat M1 muscarinic receptor | Muscarinic acetylcholine receptor M1 (Rattus norvegicus), P08482 | CHO-M1 cells, Fluo-4 calcium, ACh EC80 antagonist mode; active compounds read low | B-score at 10 µM | 3.4% of 64,000 active | AID 628, 2007;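 active = calcium fluorescence response, raw or row-and-column corrected B-score, differing from the plate sample mean either way at a set confidence level, mostly lower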
D1 mod: D1 CRE-luciferase signal change, two-sided – cell-based, HEK293 D1, dopamine EC30, D1 allosteric modulator project, primary screen | B-score at 10 µM | 5.9% of 58,000 active | AID 641, 2007 | dopamine EC30 potentiation; actives deviate in either direction;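 active = luminescence count or its row- and column-corrected plate score outside the 99.7% band of the plate's sample wells, on either side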
Target sequence (P21728 whole entry, looked up): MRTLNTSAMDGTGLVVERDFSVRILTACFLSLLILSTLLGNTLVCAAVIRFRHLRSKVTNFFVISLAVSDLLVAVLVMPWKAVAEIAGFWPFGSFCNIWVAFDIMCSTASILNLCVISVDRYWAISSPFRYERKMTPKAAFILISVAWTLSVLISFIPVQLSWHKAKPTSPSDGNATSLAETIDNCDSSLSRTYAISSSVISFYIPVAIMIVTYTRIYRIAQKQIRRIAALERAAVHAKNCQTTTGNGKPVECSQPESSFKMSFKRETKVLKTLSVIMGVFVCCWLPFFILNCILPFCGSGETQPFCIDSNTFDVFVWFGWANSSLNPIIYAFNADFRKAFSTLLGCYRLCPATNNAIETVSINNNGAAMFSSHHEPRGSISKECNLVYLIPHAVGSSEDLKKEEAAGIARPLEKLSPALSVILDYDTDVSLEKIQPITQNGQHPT
Active calls of the source: *. Most compounds without a hit are left out; they make up all but 9.1% or so of the library.

For COc1ccc(O)c(C(=O)c2cc(C#N)c(=O)n(-c3c(C)n(C)n(-c4ccccc4)c3=O)c2)c1 the results were M1 agonist 5.8*, Htt clearance -12, M1 antag -0.74 and D1 mod 0.0092.
Screening Cc1ccc(Nc2ncnc3nc[nH]c23)cc1Cl returned M1 agonist -0.81, M1 antag 0.28 and D1 mod -3.5*.
CCOC(=O)N1CCC(N2Cc3cccc(C(=O)NCc4ccc5c(c4)OCO5)c3C2=O)CC1 was read as D1 mod 1.4.
Screening c1ccc2c(c1)oc1c(NCc3ccc4c(c3)OCO4)ncnc12 returned M1 agonist 5.7*, M1 antag -1.7 and D1 mod -1.6.
c1ccn(-c2ccc(N3CCOCC3)cc2)c1 was read as Htt clearance -25.
O=C(COc1ccc(-n2cnnn2)cc1)NC(=O)NCc1ccccc1 was read as M1 agonist -0.77, Htt clearance 31, M1 antag 0.47 and D1 mod -4.4*.
N#Cc1c(NC(=O)c2ccc(Br)o2)n(-c2ccccc2)c2nc3ccccc3nc12 was read as M1 agonist 42*, M1 antag -0.75 and D1 mod 1.6.
`O=C(NC1CCCCC1)c1ccc(S(=O)(=O)N2CCOCC2)cc1` gave M1 agonist -0.43, Htt clearance 40, M1 antag -0.12 and D1 mod -0.35.
For O=C(CCn1c(=O)oc2ccccc21)N(Cc1ccccc1)c1ccccn1 the results were M1 agonist -0.13, Htt clearance 73*, M1 antag -0.54 and D1 mod -0.044.
Cc1c(N)cccc1-c1nc2ccccc2[nH]1 was read as Htt clearance -70.
For Cc1cc(NC(=O)C(C)C)ncc1NC(=O)c1cccc(F)c1 the results were M1 agonist -0.94, Htt clearance -19, M1 antag -0.088 and D1 mod 0.14.
For COc1ccc(-c2nnc(CSc3nc4ccccc4c(=O)n3CC3CCCO3)o2)cc1OC (configuration not stated) the results were M1 agonist -0.9, M1 antag 0.36 and D1 mod 11*.
Screening O=c1cc(-c2ccccc2)[nH]n1-c1ccc([N+](=O)[O-])cc1 returned Htt clearance 50.
For Cc1ccc(C)n1-c1ccc(N2CCOCC2)cc1 the results were M1 agonist -0.0053, Htt clearance 97*, M1 antag -0.09 and D1 mod -0.074.
`Cc1c2c(nc3c(C(=O)NC4CC4)cnn13)CCCC2` gave M1 agonist 1.1, M1 antag 0.61 and D1 mod 1.1.
`CC(C)C(=O)Nc1cccc(NC(=O)CCN2C(=O)c3ccccc3S2(=O)=O)c1` gave M1 agonist 0.51, Htt clearance 7, M1 antag 1.4* and D1 mod 0.69.
Screening Cc1ccc(OCn2c(=O)sc3ccccc32)cc1 returned M1 agonist 0.57, M1 antag 0.78 and D1 mod 0.29.
For CC(C)Cc1[nH]c(=O)c(C#N)c2c1CCCC2 the results were M1 agonist 0.089 and M1 antag -0.2.
Screening COc1ccc(NC(=O)Nc2cc(C)ccc2OC(F)F)c(OC)c1 returned M1 agonist 1.4, Htt clearance -3, M1 antag 2* and D1 mod -0.5.
`CC(C)=CC(=O)Nc1ccc2c(c1)OCO2` gave M1 agonist 1.3, Htt clearance 5, M1 antag -0.017 and D1 mod -5.2*.
For COc1ccccc1OCCn1cc(C(=O)c2ccco2)c2ccccc21 the results were M1 agonist 4.6*, Htt clearance 31, M1 antag -0.46 and D1 mod 0.069.
Screening O=C(NCCc1ccccc1)NC1CCCCC1 returned M1 agonist -0.27, Htt clearance 54, M1 antag 0.16 and D1 mod -2.5*.
Screening CC(O)c1nc2ccccc2n1Cc1nnc(-c2ccc(Cl)cc2)o1 (configuration not stated) returned M1 agonist -1, M1 antag 0.077 and D1 mod -4.6*.
Cc1c(N=Cc2ccco2)c(=O)n(-c2ccccc2)n1C was read as D1 mod -0.3.
For COc1ccc(NC(=O)C=C(C)C)cc1Cl the results were M1 agonist -0.44, Htt clearance -49, M1 antag 0.26 and D1 mod -3.8*.
For Cc1cc(N2CCN(C(=O)c3ccco3)CC2)n2nc(-c3cccc(F)c3)cc2n1 the results were M1 agonist 2.9*, Htt clearance 16, M1 antag -0.8 and D1 mod -0.13.
For CCOc1ccc(-c2nc(-c3ccccc3C)no2)cc1 the results were M1 agonist -0.031, Htt clearance -88, M1 antag 0.86 and D1 mod 0.64.
For COc1ccc2c(Cl)c(C(=O)NCCCn3ccnc3)sc2c1Cl the results were Htt clearance -39.
For O=C(NC1=NC2CCCCC2N1)c1ccccc1 (configuration not stated) the results were M1 agonist 0.053, Htt clearance -4, M1 antag 0.16 and D1 mod -5.4*.
O=C(CCn1c(=O)oc2ccccc21)NCCCN1CCCC1=O was read as M1 agonist -0.71, M1 antag -0.085 and D1 mod -0.57.
CSc1nc2n(n1)C(c1cc(Br)ccc1F)C(C(=O)N(C)C)=C(C)N2 (configuration not stated) was read as M1 agonist 0.13, Htt clearance 4, M1 antag 1.6* and D1 mod -0.41.
Cc1cc(C(=O)Nc2nc3c(s2)CCCC3)cs1 was read as M1 agonist 0.014, M1 antag -0.45 and D1 mod -5*.
`CCCCOc1ccc(C)cc1CN(CCO)CCO` gave M1 agonist 0.33, M1 antag 2.1* and D1 mod -0.82.
`Cc1cc(-n2c(C)cc(C(=O)CN3C(=O)NC4(CCCCC4)C3=O)c2C)no1` gave M1 agonist 0.48, M1 antag 1.7* and D1 mod -0.36.
Screening Oc1ccccc1Nc1ncnc2c1oc1ccccc12 returned M1 agonist 0.6, Htt clearance 26, M1 antag -1.2 and D1 mod 2.1.
`Cc1ccc2nc(C(F)OC(F)(F)F)[nH]c2c1` (configuration not stated) gave M1 agonist 0.15, Htt clearance 73*, M1 antag 1.8 and D1 mod -1.
Screening COc1ccc(NC(C)=O)cc1NC(=O)CN1CCN(CC(=O)Nc2ccc(Cl)cc2)CC1 returned M1 agonist -1, M1 antag -0.21 and D1 mod 0.47.
Screening Cn1ccnc1SCC(=O)Nc1ccc2ccccc2c1 returned M1 agonist 0.047, M1 antag 0.24 and D1 mod -6.6*.
CN(c1ccccc1)S(=O)(=O)c1cc(C(=O)N2CCN(c3ccccn3)CC2)ccc1Cl was read as M1 agonist 2, Htt clearance 57, M1 antag -0.26 and D1 mod -3.3*.
For CCn1cc(C(=O)Nc2cccc(NC(C)=O)c2)c2cc(OC)c(OC)cc2c1=O the results were M1 agonist -0.23, Htt clearance 32, M1 antag 0.11 and D1 mod -0.35.

Bioassay records: PubChem BioAssay, several laboratories
